Read-out in assay [1]: Vascular cell adhesion molecule 1 (VCAM1), VCAM1 (gene 7412)
In words: BSK_4H_VCAM1: BioMAP Diversity Plus: 4H Assay for Vascular cell adhesion molecule 1 (VCAM1) Biomarker Activity (AID 2283033).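 As to outcome: cell-surface VCAM-1 protein measured by ELISA.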 Particulars: primary human endothelial cells (HUVEC); actives raise or lower the signal. The method in brief:
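In this human endothelial (HUVEC) system, biomarker ELISA was run 24 h after compound addition, and total protein in parallel wells was assessed by SRB at 560 nm; DMSO served as negative control.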

Read-out in assay [2]: Interferon-gamma inducible Protein 10 (IP10), CXCL10 (gene 3627)
Kind of assay: BSK_BE3C_IP10: BioMAP Diversity Plus: BE3C Assay for Interferon-gamma inducible Protein 10 (IP10) Biomarker Activity (AID 2283034). The following applies: primary human bronchial epithelial cells; actives raise or lower the signal. The method in brief: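 BE3C cells (human bronchial epithelial, primary); 24 h exposure; ELISA for IP-10; DMSO-referenced bidirectional fit.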

Read-out in assay [3]: Monokine induced gamma interferon (MIG), CXCL9 (gene 4283)
Kind of assay: BSK_BE3C_MIG: BioMAP Diversity Plus: BE3C Assay for Monokine induced gamma interferon (MIG) Biomarker Activity (AID 2283035). The following applies: primary human bronchial epithelial cells; actives raise or lower the signal. The method in brief: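 Dose cells (human primary bronchial epithelial), incubate 24 h, quantify MIG by ELISA, then fit concentration–response in both directions relative to DMSO control.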

Read-out in assay [4]: urokinase plasminogen activator (uPA), PLAU (gene 5328)
In words: BSK_BE3C_uPA: BioMAP Diversity Plus: BE3C Assay for urokinase plasminogen activator (uPA) Biomarker Activity (AID 2283038).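 As to outcome: uPA protein level quantified by ELISA in cell cultures; uPA read one day after compound addition.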 The following applies: primary human bronchial epithelial cells; actives raise or lower the signal. The method in brief: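 ELISA read-out of uPA in human lung primary bronchial epithelial cultures, 24 h post-dosing. Gain or loss of signal fitted bidirectionally relative to DMSO baseline; cytotoxicity checked in parallel cultures via SRB total protein stain.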

Read-out in assay [5]: Urokinase-type plasminogen activator receptor (uPAR), PLAUR (gene 5329)
In words: BSK_BE3C_uPAR: BioMAP Diversity Plus: BE3C Assay for Urokinase-type plasminogen activator receptor (uPAR) Biomarker Activity (AID 2283039).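 As to outcome: uPAR protein level measured by ELISA on the cells; cells exposed to compound for one day before measurement.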 Particulars: primary human bronchial epithelial cells; actives raise or lower the signal. The gist of the method: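 Chemically treated human bronchial epithelial cells (lung primary) are assayed for uPAR by ELISA after 24 h, with data fitted in both directions using DMSO as negative control.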

Read-out in assay [6]: Interleukin-6 (IL6), IL6 (gene 3569)
Kind of assay: BSK_CASM3C_IL6: BioMAP Diversity Plus: CASM3C Assay for Interleukin-6 (IL6) Biomarker Activity for (AID 2283040). Particulars: primary human coronary artery smooth muscle cells; actives raise or lower the signal.

Read-out in assay [7]: Tissue plasminogen activator (tPA), PLAT (gene 5327)
Kind of assay: BSK_BE3C_tPA: BioMAP Diversity Plus: BE3C Assay for Tissue plasminogen activator (tPA) Biomarker Activity (AID 2283041).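 As to outcome: tPA level quantified by ELISA one day after compound addition.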 Particulars: primary human bronchial epithelial cells; actives raise or lower the signal. The gist of the method:
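Using human lung primary bronchial epithelial cells, tPA was measured by ELISA 24 h after dosing; data fitted relative to DMSO.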

Read-out in assay [8]: Interleukin-8 (IL8), CXCL8 (gene 3576)
In words: BSK_CASM3C_IL8: BioMAP Diversity Plus: CASM3C Assay for Interleukin-8 (IL8) Biomarker Activity (AID 2283042).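 Also: IL-8 protein level quantified by ELISA.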 Particulars: primary human coronary artery smooth muscle cells; actives raise or lower the signal.

Read-out in assay [9]: Human Leukocyte Antigen - DR isotype (HLADR), HLA-DRA (gene 3122)
In words: BSK_CASM3C_HLADR: BioMAP Diversity Plus: CASM3C Assay for Human Leukocyte Antigen - DR isotype (HLADR) Biomarker Activity (AID 2283043).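 Also: cell-surface HLA-DR protein level quantified by ELISA.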 The following applies: primary human coronary artery smooth muscle cells; actives raise or lower the signal.

Read-out in assay [10]: Macrophage colony-stimulating factor (MCSF), CSF1 (gene 1435)
Kind of assay: BSK_CASM3C_MCSF: BioMAP Diversity Plus: CASM3C Assay for Macrophage colony-stimulating factor (MCSF) Biomarker Activity (AID 2283044).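 Also: M-CSF protein amount quantified by ELISA after 24 h exposure.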 Particulars: primary human coronary artery smooth muscle cells; actives raise or lower the signal.

Read-out in assay [11]: Low-density lipoprotein receptor (LDLR), LDLR (gene 3949)
In words: BSK_CASM3C_LDLR: BioMAP Diversity Plus: CASM3C Assay for Low-density lipoprotein receptor (LDLR) Biomarker Activity (AID 2283045).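 Also: LDLR protein level on the cell surface quantified by ELISA.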 Particulars: primary human coronary artery smooth muscle cells; actives raise or lower the signal.

Read-out in assay [12]: Monocyte Chemoattractant Protein-1 (MCP1), CCL2 (gene 6347)
In words: BSK_CASM3C_MCP1: BioMAP Diversity Plus: CASM3C Assay for Monocyte Chemoattractant Protein-1 (MCP1) Biomarker Activity (AID 2283046).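 Also: MCP-1 level quantified by ELISA 24 h after dosing.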 Particulars: primary human coronary artery smooth muscle cells; actives raise or lower the signal.

Assay [13] can be described thus: BSK_CASM3C_Proliferation: Cell Proliferation Assessment in the BioMAP Diversity Plus: CASM3C Assay (AID 2283047).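 Also: sulforhodamine B total protein stain as relative cell number at 560 nm; sub-confluent cells exposed 48 h before staining; fitted both ways against DMSO so gain or loss of cell number.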 Particulars: primary human coronary artery smooth muscle cells.
Read-out in assay [14]: Monokine induced gamma interferon (MIG), CXCL9 (gene 4283)
In words: BSK_CASM3C_MIG: BioMAP Diversity Plus: CASM3C Assay for Monokine induced gamma interferon (MIG) Biomarker Activity (AID 2283048).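 Also: MIG protein level measured by ELISA.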 The following applies: primary human coronary artery smooth muscle cells; actives raise or lower the signal.

Read-out in assay [15]: serum amyloid A (SAA), SAA1 (gene 6288)
Kind of assay: BSK_CASM3C_SAA: BioMAP Diversity Plus: CASM3C Assay for serum amyloid A (SAA) Biomarker Activity (AID 2283049).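 Also: SAA protein level quantified by ELISA.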 Particulars: primary human coronary artery smooth muscle cells; actives raise or lower the signal.

Assay [16] is described as follows: BSK_CASM3C_SRB: Viability Assessment in the BioMAP Diversity Plus: CASM3C Assay (AID 2283050).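 Also: total protein by SRB staining as cytotoxicity measure in parallel cultures; cells exposed to compound for 24 h.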 Particulars: primary human coronary artery smooth muscle cells.
Read-out in assay [17]: Thrombomodulin, THBD (gene 7056)
Kind of assay: BSK_CASM3C_Thrombomodulin: BioMAP Diversity Plus: CASM3C Assay for Thrombomodulin Biomarker Activity (AID 2283051).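 Also: thrombomodulin protein level measured by ELISA 24 h after dosing.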 The following applies: primary human coronary artery smooth muscle cells; actives raise or lower the signal.

Read-out in assay [18]: Human Leukocyte Antigen - DR isotype (HLADR), HLA-DRA (gene 3122)
Kind of assay: BSK_BE3C_HLADR: BioMAP Diversity Plus: BE3C Assay for Human Leukocyte Antigen - DR isotype (HLADR) Biomarker Activity (AID 2283032). Particulars: primary human bronchial epithelial cells; actives raise or lower the signal. The gist of the method:
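BioMAP BE3C format: human bronchial epithelium, 24 h compound treatment, ELISA detection of HLA-DR, with bidirectional analysis relative to DMSO.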

Read-out in assay [19]: Transforming growth factor beta 1 (TGFb1), TGFB1 (gene 7040)
Kind of assay: BSK_BE3C_TGFb1: BioMAP Diversity Plus: BE3C Assay for Transforming growth factor beta 1 (TGFb1) Biomarker Activity (AID 2283036;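 also: TGF-b1 protein level measured by ELISA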). Particulars: primary human bronchial epithelial cells; actives raise or lower the signal. The gist of the method:
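TGF-b1 measured via ELISA, 24 h after chemical dosing of human bronchial epithelial cells (BE3C). Overt cytotoxicity assessed in parallel by SRB (0.1%, TCA-fixed, 560 nm); analysis bidirectional relative to DMSO.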

Read-out in assay [20]: Plasminogen activator inhibitor-1 (PAI1), SERPINE1 (gene 5054)
In words: BSK_BE3C_PAI1: BioMAP Diversity Plus: BE3C Assay for Plasminogen activator inhibitor-1 (PAI1) Biomarker Activity (AID 2283037). Particulars: primary human bronchial epithelial cells; actives raise or lower the signal. The method in brief: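 In this multiplexed primary-cell system, bronchial epithelial cells receive test chemical and are sampled at 24 h. PAI-1 is read by ELISA, with DMSO serving as negative control for bidirectional fitting.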

Calls of active or inactive are those of the source. The calls were made as follows: active = hit-call score of the fitted dose curve at least 0.9, where 1 is the maximum; inactive = score below 0.9.

As usually defined, the AC50 is the midpoint of the concentration-response curve, whichever way the signal moves.

In the case of `CCCCCCCCn1sccc1=O`, the AC50 in assay [1] was 9.24 µM (active); in assay [2] it was 9.14 µM (active); in assay [3], 13.6 µM (active); in assay [4], 9.51 µM (active); in assay [5] it was 12.9 µM (active); in [6], 28.3 µM (active). For the same compound, the AC50 in assay [7] is 6.84 µM (active); in assay [8], 14.3 µM (active); in [9], 4.85 µM (active); in [10], 10.8 µM (active); in [11] it was 12.8 µM (active); in assay [12], 15 µM (active). For the same compound, the AC50 in assay [13] is 1.28 µM (active); in assay [14] it was 9.51 µM (active); in [15] it was 17.2 µM (active); in [16], 14.7 µM (active); in [17], 35.8 µM (active).

Regarding `Brc1ccc(Oc2ccccc2)cc1`, the outcome in assay [1], in assay [2], in [3], in assay [4], in assay [5] and in assay [6] was inactive. Besides, the result in [7], in assay [8], in assay [9], in assay [10], in assay [11] and in assay [12] was inactive. The outcome in assay [13], in assay [14], in assay [15], in assay [16] and in assay [17] was inactive.

Take `C=CCc1ccc2c(c1)OCO2`: the outcome in assay [18], in assay [1], in [3], in [4], in assay [5] and in assay [6] was inactive. Also, the result in assay [7], in assay [8], in assay [9], in [10], in assay [11] and in [12] was inactive. Besides, the outcome in [13], in [14], in [15], in assay [16] and in [17] was inactive.

`CCN(CC)CCO`: the outcome in [1], in [2], in [3], in [4], in [5] and in assay [6] was inactive. In addition, the outcome in assay [7], in [8], in [9], in assay [10], in [11] and in [12] was inactive. Besides, the outcome in assay [13], in assay [14], in assay [15], in assay [16] and in assay [17] was inactive.

With `O=[N+]([O-])c1ccc(Oc2ccc(Cl)cc2Cl)cc1`, the outcome in assay [1], in [2], in [3], in [19], in assay [20] and in [4] was inactive. Further, the result in assay [5], in [6], in assay [7], in [8], in assay [9] and in [10] was inactive. Moreover, the result in assay [11], in assay [12], in assay [13], in [14], in [15] and in assay [16] was inactive. Also, in [17], the outcome was inactive.

For the compound `O=C(Nc1ccccc1)c1ccccc1I`, the result in [18], in assay [1], in [19], in assay [20], in assay [4] and in assay [5] was inactive. In addition, the outcome in [6], in assay [7], in assay [8], in assay [9], in assay [10] and in [11] was inactive. Further, the result in [12], in assay [13], in assay [14], in assay [15], in [16] and in [17] was inactive.

For the compound `CCCSC(=O)N(CCC)CCC`, the outcome in [18], in assay [1], in [3], in [19], in [20] and in assay [4] was inactive. Besides, the outcome in [5], in assay [6], in assay [7], in [8], in assay [9] and in assay [10] was inactive. For the same compound, the result in assay [11], in assay [12], in assay [13], in [14], in assay [15] and in assay [16] was inactive. In addition, the result in assay [17] was inactive.

Values taken from PubChem BioAssay (EPA / NIEHS).
